From PubChem
Rows were chosen to be rich in hits. Some 3.5% of all compounds tested hit in one or more screens of this group.
GPR151 ag: human GPR151 activation; PathHunter beta-arrestin GPR151 cells, luminescence; Q8TDV0; 650,000 compounds, 1% hits; activation, % at 11.2 µM; AID 1508602; in the data active means activation above about 4.9%
TEAD-YAP inh: TEAD-YAP interaction inhibition | HEK-TIYL cells, TEAD-Gal4/YAP UAS-luciferase luminescence | 640,000 compounds, 1.4% hits | AID 1259422 | inhibition, % at 9.12 µM; in the data active means inhibition above about 32%
MITF primary: human MITF inhibition, primary screen | O75030 | AlphaScreen MITF homodimerization, bead proximity signal | inhibition, % at 2.6 µM | 650,000 compounds, 0.91% hits | AID 1259374; in the data active means inhibition above about 50%
Target sequence (O75030 whole entry, looked up): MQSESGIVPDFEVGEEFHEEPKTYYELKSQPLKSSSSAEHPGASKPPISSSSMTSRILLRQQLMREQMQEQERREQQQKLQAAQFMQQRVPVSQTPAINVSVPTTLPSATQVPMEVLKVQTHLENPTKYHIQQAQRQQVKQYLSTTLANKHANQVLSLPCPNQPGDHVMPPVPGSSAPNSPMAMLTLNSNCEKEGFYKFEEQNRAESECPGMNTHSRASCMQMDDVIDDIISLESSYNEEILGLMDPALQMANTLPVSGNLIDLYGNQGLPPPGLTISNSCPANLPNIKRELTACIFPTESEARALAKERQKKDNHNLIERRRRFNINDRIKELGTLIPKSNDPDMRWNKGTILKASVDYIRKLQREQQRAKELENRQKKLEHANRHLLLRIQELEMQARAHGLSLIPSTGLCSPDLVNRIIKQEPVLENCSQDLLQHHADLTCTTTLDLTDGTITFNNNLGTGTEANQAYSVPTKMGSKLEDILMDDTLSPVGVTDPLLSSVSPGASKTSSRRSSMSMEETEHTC
FBW7 activator: human FBW7 E3 ligase activation, primary screen. Q969H0. AlphaScreen FBW7–phospho-cyclin E peptide binding, activator screen. normalized activity (activation), % at 26.1 µM. 650,000 compounds, 0.13% hits; in the data active means normalized activity above about 1.9%;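 further: purified mutant Fbw7 with reduced substrate affinity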
MITF confirm: human MITF inhibition, confirmation; shares compounds with MITF primary; AlphaScreen MITF homodimerization, biotin/His-MITF beads; inhibition, % at 2.6 µM; 4,700 compounds, 16% hits;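 active means inhibition above a cutoff derived from the DMSO control wells, cut at about 28% in these data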;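 further: inhibitors lower the bead chemiluminescence by keeping MITF from dimerizing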
AS interf DR: optically interferes with AlphaScreen signal in dose response; 480 compounds, 6% hits; shares compounds with MITF primary; AID 1259373; AlphaScreen optical interference counterscreen, cell-free; IC50, µM; call rule not given here
AS interf ctr: AlphaScreen optical interference, counter-screen. shares compounds with MITF primary. LysRS AlphaScreen counterscreen, signal interference, triplicate. inhibition, % at 2.6 µM. 4,700 compounds, 7.6% hits;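 active means inhibition above a cutoff derived from the DMSO control wells, cut at about 30% in these data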
GPR151 conf act: human GPR151 activation, confirmation screen. shares compounds with GPR151 ag. GPR151 PathHunter beta-arrestin cells, luminescence, 90 min; % of EA-reagent control over plate median. activation, % at 11.2 µM. 6,700 tested, under 10 active. AID 1508609;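 active means mean percent activation across replicates above the confirmation screen cutoff of 4.91%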
GPR119 ag: counter-screen for GPR151 activators: effect on human GPR119; AID 1508611; GPR119 PathHunter beta-arrestin cells, luminescence, 90 min; 0 = compound-well median, 100 = enzyme-acceptor control; 6,700 compounds, 0.3% hits; activation, % at 11.2 µM; shares compounds with GPR151 ag;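 active means mean percent activation in the counterscreen above 29.09%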;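 further: counterscreen on off-target GPR119 to flag nonselective hits from the GPR151 activator screen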
Hits are given with their value; i = inactive; nt = no result given.

SMILES	GPR151 ag	TEAD-YAP inh	MITF primary	FBW7 activator	MITF confirm	AS interf ctr	GPR151 conf act	GPR119 ag	others
CCOc1cc(/C=N/NC(=O)C(=O)NCCc2ccccc2)ccc1O	i	i	i	i	nt	nt	nt	nt
CCOc1cc(/C=C(\C#N)C(N)=O)ccc1OCc1ccccc1Cl	i	i	i	i	nt	nt	nt	nt
C=CCNCCOCCOc1ccc(OCC)cc1	6.0	i	51.4	i	48.9	i	i	i	AS interf DR=i
Cc1cccc2nc(CNC(=O)CCc3nnc(C4CCCCC4)o3)cn12	i	i	i	i	nt	nt	nt	nt
CC(C)(C)c1ccc(OCC(O)CNC2CCCC2)cc1 (stereo not drawn)	12	i	i	i	nt	nt	i	i
CCN1CCN(CCOc2ccc(Cl)c(C)c2C)CC1	7.7	i	75.0	i	i	i	i	i
COc1ccc(CN2CCN(Cc3cc(OC)cc(OC)c3)CC2)cc1	17.3	i	77.1	i	i	i	i	i
O=c1oc2ccc(Cl)cc2cc1-c1nnc(-c2ccccc2Cl)o1	5.6	i	i	i	nt	nt	i	i
COc1ccc(Cl)cc1C(=O)NCCCN1CCN(c2ccccc2)CC1	i	i	i	i	nt	nt	nt	nt
CCN1CCN(CC#CCOc2ccccc2OC)CC1	9.7	i	82.1	i	i	i	i	i
CCc1ccc(CN2CCN(Cc3ccc4c(c3)c3ccccc3n4CC)CC2)cc1	5.8	i	69.7	i	i	i	i	i
CC1(C)CC(=O)C2=C(C1)Nc1ccccc1NC2c1cc2c(cc1[N+](=O)[O-])OCO2 (stereo not drawn)	i	i	i	i	nt	nt	nt	nt
c1cnc2nc(SCc3cn4ccccc4n3)[nH]c2c1	6.8	i	68.0	i	i	i	i	i
CC1(C)C(c2cccs2)=[N+]([O-])C2(CCCCCC2=O)N1O (stereo not drawn)	i	i	i	i	nt	nt	nt	nt
C=CCC1(CC=C)CCCCN1C(=O)CC1C(=O)NCCN1Cc1ccoc1 (stereo not drawn)	6.4	i	79.7	i	i	i	i	i
O=C(CN1CCC(N2CCCCC2)CC1)Nc1ccccc1O	5.7	i	52.2	i	i	i	i	i
Clc1cccc(CN2CCOCC2)c1Cl	9.9	i	60.0	i	i	i	i	i
Cc1ccc2nc(-c3ccc(NC(=O)Cc4ccccc4)cc3)sc2c1	i	i	i	i	nt	nt	nt	nt
COc1cc(Nc2nc(NCc3nc4ccccc4[nH]3)c3ncn(-c4ccsc4)c3n2)cc(OC)c1OC	i	i	i	i	nt	nt	nt	nt
O=C1NC2(CCN(Cc3ccc(Br)s3)CC2)Oc2ccccc21	i	i	i	i	nt	nt	nt	nt
Cc1ccc(S(=O)(=O)Nc2cc(Cl)c(O)c3ncccc23)cc1	i	i	i	i	nt	nt	nt	nt
CCOC(=O)c1c(-c2ccccc2)csc1NC(=O)COc1ccc(F)cc1F	i	i	i	i	nt	nt	nt	nt
Cc1ccc(C2=N/C(=C\c3ccc(OCc4ccccc4)cc3)C(=O)O2)cc1[N+](=O)[O-]	i	i	i	i	nt	nt	nt	nt
Cc1cc(NC(=O)C2CC2)n(-c2nc3ccccc3[nH]2)n1	9.1	i	i	i	nt	nt	i	i
COc1cc(C(=O)N2CCN(Cc3ccccc3C(F)(F)F)CC2)cc(OC)c1OC	12.0	i	59.1	i	i	i	i	i
SMILES	GPR151 ag	TEAD-YAP inh	MITF primary	FBW7 activator	MITF confirm	AS interf ctr	GPR151 conf act	GPR119 ag	others
COc1cc(Nc2nc(NCc3ccc4c(c3)OCO4)nc3c2ncn3Cc2ccc(C(F)(F)F)cc2)cc(OC)c1OC	i	i	i	i	nt	nt	nt	nt
CCSCc1nnc(SCC(=O)Nc2nc(-c3ccccc3)cs2)n1C	i	i	i	i	nt	nt	nt	nt
CN(C)S(=O)(=O)Nc1ccc(N2CCC(NCC3COc4ccccc4O3)CC2)cc1 (stereo not drawn)	i	i	i	i	nt	nt	nt	nt
COc1cc(CN2CCN(Cc3ccc(Br)cc3)CC2)cc(OC)c1	6.1	i	81.6	i	i	i	i	i
CCc1cc(OCCN2CCN(CC)CC2)ccc1Cl	7.0	i	70.0	i	i	i	i	i
Brc1c(OCCCN2CCNCC2)ccc2ccccc12	17.5	i	55.7	i	i	i	i	i
COC(=O)c1c([N+](=O)[O-])cnn1C	i	i	i	i	nt	nt	nt	nt
Cc1ccccc1CN1CCC(N2CCC(C(=O)NCC3CCCO3)CC2)CC1 (stereo not drawn)	8.4	i	i	i	nt	nt	i	i
Cc1ccc(OCCCN2CCN(C)CC2)c([N+](=O)[O-])c1	5.2	i	75.5	i	i	i	i	i
CC(C(=O)N1CCCC1)n1sc2ccccc2c1=O (stereo not drawn)	i	i	i	i	nt	nt	nt	nt
NC(=O)c1cc2c(ccc3ccccc32)oc1=Nc1cccc(C(F)(F)F)c1	i	i	i	i	nt	nt	nt	nt
COc1cccc(CNC(=O)CN(C)c2nnc(N3CCCC3=O)s2)c1OC	5.3	i	i	i	nt	nt	i	i
COc1ccc2c(c1)C(C)CC(C)(C)N2C(=O)NC1CCCCC1 (stereo not drawn)	i	i	i	i	nt	nt	nt	nt
Cc1nnc(N2C(=O)C(=O)/C(=C(/O)c3ccc(F)cc3)C2c2ccccc2)s1 (stereo not drawn)	i	i	i	i	nt	nt	nt	nt
CCn1ccnc1CN1CCN(Cc2cccc(OC)c2)C(CCO)C1 (stereo not drawn)	17.6	i	52.9	i	28.4	i	i	i	AS interf DR=i
CCCCOc1ccc(NC(=O)C(C)(C(F)(F)F)C(F)(F)F)cc1	i	i	i	i	nt	nt	nt	nt
COC(=O)CC1(O)c2ccccc2C(=O)N1Cc1ccccc1 (stereo not drawn)	i	i	i	i	nt	nt	nt	nt
O=C(NCCN1CCOCC1)c1cccc(C(=O)NCCN2CCOCC2)c1	i	i	i	i	nt	nt	nt	nt
CC(C)Oc1ccc(C(=O)NNC(=S)NCc2ccccc2)cc1	i	i	i	i	nt	nt	nt	nt
COc1cc(OC)c(OC)cc1CN1CCC(N2CCCCC2)CC1	6.1	i	59.8	i	i	i	i	i
CC(C)C1N=C2c3ccccc3N=C(SCC(=O)NCCc3ccccc3)N2C1=O (stereo not drawn)	5.8	i	i	i	nt	nt	i	i
Cc1cc(O)c2c(c1)Cc1cccc(O)c1C2=O	5.4	i	115.8	i	115.4	i	i	i	AS interf DR=i
O=C1CC(N2CCC(O)(c3ccc(Br)cc3)CC2)C(=O)N1c1cccc(F)c1 (stereo not drawn)	i	i	i	i	nt	nt	nt	nt
CSc1nc2[nH]c(=O)cc(O)c2s1	5.5	i	i	i	nt	nt	i	i
COc1ccc(/C=C2\N=C(c3cccc(I)c3)OC2=O)cc1[N+](=O)[O-]	14	i	i	i	nt	nt	i	i
N#Cc1nc(COc2ccccc2Cl)oc1NCCCn1ccnc1	18.5	i	96.2	i	i	i	i	i
CCCN(CC1CC1)C(=O)C1CCN(Cc2ccc(C)cc2)CC1	5.2	i	53.4	i	i	i	i	i
O=C(c1ccncc1)N1CCN(Cc2cccnc2)CC1	9.0	i	67.6	i	i	i	i	i
COc1ccccc1N1CCN(C(=O)CSc2nc3ccccc3c(=O)n2NC(=O)Cc2ccccc2)CC1	i	i	i	i	nt	nt	nt	nt
CC(=O)Nc1ccc(CN2CCN(c3ccccn3)CC2)cc1	i	i	i	i	nt	nt	nt	nt
